The source made the active and inactive calls.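 The calls were made as follows: active = inhibition of the reporter signal at or above 50%; inactive = inhibition below 50%.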
Assay: TLR3 IRF3 reporter activation blockers – cell-based, poly I:C stimulus, luciferase, 10K MLSCN set, primary screen (AID 602277)
Details: HEK293-TLR3 RL24 IRF3 luciferase reporter, at 10 µM, hits give high values

inhibition, active:
COc1cc(NS(=O)(=O)c2ccc(N)cc2)nc(OC)n1 51.9%, CC(NC(=O)Nc1nccs1)(C(F)(F)F)C(F)(F)F 56.3%

inhibition, inactive:
C=CCSc1nnc2n(CCc3ccccc3)c(=O)c3c4c(sc3n12)COC(C)(C)C4 -17.3%, COc1c2occc2c(OC)c2c(=O)cc(C)oc12 36%, CCCn1c(=O)c2[nH]c(C3CCCC3)nc2n(CCC)c1=O 38.5%, CCOC(=O)Cc1nnc(Nc2cccc(O)c2)c2ccccc12 -8.25%, COc1ccc(C(=O)Cn2c(N3CCCCC3)nc3c2c(=O)n(C)c(=O)n3C)cc1OC 12.6%, CCn1cc(C(=O)O)c(=O)c2cc(F)c(N3CCNCC3)nc21 17.6%, Cc1ccc(S(=O)(=O)NC(=O)NN2CCCCCC2)cc1 19.5%, Cn1c(/C(C#N)=C/Nc2ccccn2)nc2ccccc21 -19.7%, COc1ccc(CNc2oc(COc3ccccc3Cl)nc2C#N)cc1 6.46%, CC(NC(=O)NCCCC(=O)O)(C(F)(F)F)C(F)(F)F 21.7%, CCC1CCCCN1c1nc(-c2ccncc2)nc2ccccc12 (configuration not stated) 30.3%, C=C(C)C1Cc2c(C)nn(-c3nc(C)cc(C)n3)c2C1 (configuration not stated) 16.4%, CCCCOc1ccc(CC(=O)NO)cc1 31.2%, COC(=O)c1cc(Br)c(=O)n(-c2nccs2)c1 1.38%, Cc1ccc(NC(=O)CSC2=C(C#N)C(c3ccc4c(c3)OCO4)CC(=O)N2)cc1C (configuration not stated) -9.47%

Source: PubChem BioAssay
